From PubChem BioAssay (NCI) come the findings set out here.

The panel holds about 83,000 compounds, 20% with a hit somewhere; the sample as a whole holds those more often.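 Activity criterion: percent growth below 10, measured after cells in 96-well plates were exposed to a single compound concentration for 48 hours.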 Unmarked numbers belong to inactive results. Active and inactive are the calls of the source.

Test systems include NCI-H23 lung; NCI-H226 lung; NCI-H322M lung; HOP-62 NSCLC; NCI-H460 lung; HOP-92 NSCLC; NCI-H522 lung; A549/ATCC NSCLC; 786-0 renal; COLO 205 colon.
What all share (assay): NCI-60 one-dose screen, 48 h (100 = growth as untreated, 0 = no growth, -100 = all killed)
What all share (conditions): 10 µM

Turning to `Nc1nnc(-c2c[nH]c3ncccc23)c(-c2c[nH]c3ccc(Br)cc23)n1`, the growth is 57.1% in the assay on NCI-H23 lung; 63.6% in the assay with NCI-H226 lung; 60.5% in the assay on NCI-H322M lung; 49.4% in the assay on HOP-62 NSCLC; 27.2% in the assay on NCI-H460 lung; 54.8% with HOP-92 NSCLC. In addition, the growth is 47.9% in the assay on NCI-H522 lung, 58.9% with A549/ATCC NSCLC, 40% in the assay with 786-0 renal and 66.9% in the assay with COLO 205 colon.
In the case of `N#Cc1ccc(-c2nn(-c3ccc(C(=O)O)cc3)cc2CNc2ccc(Oc3ccccc3)cc2)cc1`, the growth is 12% in the assay with NCI-H23 lung; 85.1% with NCI-H226 lung; 88.2% in the assay with NCI-H322M lung; 37.4% in the assay on HOP-62 NSCLC; 40.2% with NCI-H460 lung; 38.8% in the assay with HOP-92 NSCLC. Also, the growth with NCI-H522 lung is 66.8%; with A549/ATCC NSCLC it was 46.5%; in the assay with 786-0 renal it was 30.5%; with COLO 205 colon, 118%.
With `CNC(=O)c1cc(-c2ccc(NC(=O)Nc3ccc(C)cc3)cc2)nc2cccnc12`, the growth in the assay with NCI-H23 lung was 101%; with NCI-H226 lung it was 61.4%; in the assay on NCI-H322M lung it was 96.6%; with HOP-62 NSCLC it was 90.6%; in the assay with NCI-H460 lung, 105%; in the assay on HOP-92 NSCLC it was 64.6%. In addition, the growth in the assay on NCI-H522 lung was 87.5%; in the assay with A549/ATCC NSCLC, 98.1%; with 786-0 renal, 104%; in the assay on COLO 205 colon, 115%.
Consider `CNCc1cccc2c1OCCCCCC[C@@](C)(O)CC1(CC1)S(=O)(=O)c1ccc(cc1)-c1cnc(N)c(n1)C(=O)N2`, for which the growth with NCI-H23 lung is -95.4% (active); in the assay with NCI-H226 lung it was -75.7% (active); in the assay with NCI-H322M lung, -96.8% (active); in the assay with HOP-62 NSCLC it was -84.3% (active); in the assay with NCI-H460 lung it was -74.8% (active); with HOP-92 NSCLC, -67.8% (active). Further, the growth in the assay on NCI-H522 lung is -87.2% (active); with A549/ATCC NSCLC it was -79.5% (active); in the assay on 786-0 renal it was -82.9% (active); in the assay on COLO 205 colon, -89.9% (active).
With `O=C(CSc1nnc(-c2ccc3nc(-c4ccccc4)[nH]c3c2)o1)Nc1ccc(Br)cc1`, the growth is 54.2% with NCI-H23 lung; 80.2% with NCI-H226 lung; 86.3% with NCI-H322M lung; 92.2% in the assay on HOP-62 NSCLC; 6.71% (active) in the assay with NCI-H460 lung; 135% in the assay on HOP-92 NSCLC. For the same compound, the growth was 61.2% in the assay with NCI-H522 lung, 66.2% in the assay with A549/ATCC NSCLC, 66.7% in the assay with 786-0 renal and 81.1% in the assay on COLO 205 colon.
Regarding `COc1ccccc1[C@H]1C(C(=O)c2ccc(Cl)cc2)C2(N[C@@H]1c1ccccc1)C(=O)Nc1ccccc12` (stereo not given in full), the growth in the assay on NCI-H23 lung was -55.3% (active); in the assay with NCI-H226 lung, -53.2% (active); in the assay with NCI-H322M lung, 10.3%; in the assay with HOP-62 NSCLC, -21.9% (active); in the assay with NCI-H460 lung, -27.2% (active); in the assay on HOP-92 NSCLC, -21.8% (active). Besides, the growth in the assay with NCI-H522 lung was -27.5% (active); in the assay on A549/ATCC NSCLC, 9.22% (active); in the assay with 786-0 renal, -15% (active); in the assay with COLO 205 colon it was -88.2% (active).
`COc1ccc(/C=C/C(=O)c2ccc(NC(=O)CN3C(=O)NC(C)(c4ccccc4)C3=O)cc2)cc1` (stereo not given): the growth in the assay with NCI-H23 lung was 83.8%; in the assay on NCI-H226 lung, 80.3%; in the assay with NCI-H322M lung, 105%; with HOP-62 NSCLC it was 95.1%; in the assay with NCI-H460 lung, 102%; in the assay on HOP-92 NSCLC, 120%. Further, the growth is 86.8% in the assay on NCI-H522 lung, 85.9% with A549/ATCC NSCLC, 81.2% with 786-0 renal and 106% with COLO 205 colon.
With `CCOC(=O)CNC(=O)CN(Cc1ccccc1)C(=O)[C@@]1(C)CCC[C@]2(C)[C@H]3CC4C(C(C)C)=C[C@]3(CC[C@H]21)[C@@H]1C(=O)CCC(=O)[C@H]41`, the growth with NCI-H23 lung was 48.9%; with NCI-H226 lung, 49.3%; in the assay with NCI-H322M lung, 86.5%; in the assay with HOP-62 NSCLC it was 92.3%; in the assay with NCI-H460 lung it was 65%; with HOP-92 NSCLC, 80.5%. The growth in the assay with NCI-H522 lung is 36.7%; in the assay on A549/ATCC NSCLC it was 65%; in the assay with 786-0 renal, 78.1%; in the assay on COLO 205 colon, 79.4%.
As for `O=C(N/N=C/c1ccc(-c2cccc([N+](=O)[O-])c2)o1)c1[nH]c2ccc(Br)cc2c1-c1ccccc1`, the growth with NCI-H23 lung is 17.6%; in the assay on NCI-H226 lung it was 16.2%; with NCI-H322M lung it was 54%; with HOP-62 NSCLC it was 38.7%; in the assay on NCI-H460 lung it was 9.61% (active); in the assay with HOP-92 NSCLC, 55.7%. In addition, the growth with NCI-H522 lung was -48.4% (active); with A549/ATCC NSCLC it was 0.801% (active); with 786-0 renal, 5.31% (active); in the assay on COLO 205 colon, -65.4% (active).
Turning to `O=[N+]([O-])c1ccc(-c2nc(-c3ccccc3)c(-c3ccccc3)n2-c2ccc(S(=O)(=O)Nc3ncccn3)cc2)cc1`, the growth in the assay on NCI-H23 lung was 23.9%; in the assay with NCI-H226 lung, 27.7%; in the assay with NCI-H322M lung, 65.7%; in the assay with HOP-62 NSCLC, 61.9%; in the assay on NCI-H460 lung, 31.3%; in the assay on HOP-92 NSCLC, 5.67% (active). Also, the growth was 69.4% in the assay on NCI-H522 lung, 60% in the assay with A549/ATCC NSCLC, 35.9% in the assay with 786-0 renal and 125% in the assay on COLO 205 colon.
For `O=C(Nc1ccc(OCc2ccccc2)cc1)Nc1ccc(Cl)c(C(F)(F)F)c1`, the growth in the assay with NCI-H23 lung was -5.44% (active); with NCI-H226 lung it was -27.7% (active); with NCI-H322M lung, 7% (active); with HOP-62 NSCLC, 5.97% (active); in the assay with NCI-H460 lung, 3.69% (active); in the assay on HOP-92 NSCLC it was -38.7% (active). Also, the growth in the assay on NCI-H522 lung is -20.3% (active); with A549/ATCC NSCLC it was 5.97% (active); in the assay with 786-0 renal, 17.9%; with COLO 205 colon, -72.7% (active).
Turning to `Cc1ccc(C(C)C)cc1NC(=O)c1ccccc1O`, the growth in the assay on NCI-H23 lung is 11.8%; in the assay on NCI-H226 lung, 26.6%; with NCI-H322M lung it was 55%; in the assay on HOP-62 NSCLC it was 54.4%; in the assay on NCI-H460 lung, 30.8%; in the assay on HOP-92 NSCLC, -4.4% (active). In addition, the growth in the assay with NCI-H522 lung is 20.6%; in the assay on A549/ATCC NSCLC, 47.8%; in the assay with 786-0 renal, 58.8%; with COLO 205 colon, 100%.
For the compound `CCOP(=O)(OCC)O[C@H]1CC[C@]2(C)[C@H]3CC[C@@H]4[C@@H]([C@](C)(O)CCC=C(C)C)CC[C@@]4(C)[C@]3(C)CC[C@H]2C1(C)C`, the growth with NCI-H23 lung was 15.4%; in the assay on NCI-H226 lung, 20.9%; with NCI-H322M lung it was 74.1%; in the assay on HOP-62 NSCLC, 57.3%; in the assay with NCI-H460 lung it was 11.2%; in the assay on HOP-92 NSCLC, 2.88% (active). The growth with NCI-H522 lung is 1.32% (active); in the assay on A549/ATCC NSCLC, 22.1%; in the assay with 786-0 renal, 23.3%; in the assay on COLO 205 colon it was -33% (active).
